# In PubChem BioAssay (NCI):
# The panel holds about 79,000 compounds, 15% with a hit somewhere; the sample as a whole holds those more often. Unmarked numbers belong to inactive results. The source made the active and inactive calls. No stated cut-off is given here; in the data, active means growth inhibition above about 70%; inactive means the rest.
# Key:
# [1] = NCI Yeast Anticancer Drug Screen. Data for the rad52 strain (AID 147);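 further: 0% = growth of vehicle-treated control cultures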; conditions: S. cerevisiae rad52 mutant growth inhibition, active compounds read high
# Outline: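 Vehicle-treated cultures served as the reference for growth inhibition of compound-exposed yeast bearing a DNA repair mutation.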
# [2] = NCI Yeast Anticancer Drug Screen. Data for the wt1 strain (AID 149);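 further: 0% = growth of vehicle-treated wt1 cultures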; conditions: S. cerevisiae wt1 strain (SPY 50644) growth inhibition, active compounds read high
# Outline: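 Using yeast strain wt1, compound-induced growth inhibition was determined against vehicle-treated cultures.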
# [3] = NCI Yeast Anticancer Drug Screen. Data for the rad50EPP+ strain (AID 151);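 further: 0% = growth of vehicle-treated control cultures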; conditions: S. cerevisiae rad50 mutant strain, active compounds read high
# Outline: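 In this screen, rad50EPP+ yeast were exposed to compounds. Growth inhibition was scored against vehicle-treated controls.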
# [4] = NCI Yeast Anticancer Drug Screen. Data for the mgt1 strain (AID 153); conditions: S. cerevisiae mgt1 mutant growth inhibition, active compounds read high
# Outline: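 mgt1 strain exposed; growth vs vehicle control recorded as inhibition.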
# [5] = NCI Yeast Anticancer Drug Screen. Data for the rad50 strain (AID 155);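 further: 0% = growth of vehicle-only cultures of the same strain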; conditions: S. cerevisiae rad50 strain growth inhibition, active compounds read high
# Outline: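 Relative growth inhibition (compound vs vehicle) was measured in yeast with a defined repair-gene alteration.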
# [6] = NCI Yeast Anticancer Drug Screen. Data for the mec2-1 strain (AID 157); conditions: S. cerevisiae mec2-1 strain, active compounds read high
# Outline: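 Vehicle-treated cultures served as reference for growth inhibition of compound-exposed mec2-1 yeast.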
# [7] = NCI Yeast Anticancer Drug Screen. Data for the rad14 strain (AID 159);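 further: 0% = growth of vehicle-treated control cultures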; conditions: S. cerevisiae rad14 strain growth inhibition, active compounds read high
# Outline: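 Screen for anticancer potential: a yeast strain altered in DNA damage repair is grown with compound, and reduced growth is quantified against vehicle controls.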
# [8] = NCI Yeast Anticancer Drug Screen. Data for the sgs1 mgt1 strain (AID 161);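 further: 0% = growth of cultures given vehicle only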; conditions: S. cerevisiae sgs1 mgt1 strain, active compounds read high
# Outline: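 Test agents were incubated with a DNA-repair-mutant yeast strain. Growth was then read and compared against vehicle-treated controls.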
# [9] = NCI Yeast Anticancer Drug Screen. Data for the CLN2oe strain (AID 163);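 further: 0% = growth of vehicle-only control cultures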; conditions: S. cerevisiae CLN2oe strain, active compounds read high
# Outline: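 Inhibition relative to vehicle-treated yeast is reported. Cells: strain with genetic alteration in cell-cycle control, grown with compound.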
# [10] = NCI Yeast Anticancer Drug Screen. Data for the cln2 rad14 strain (AID 165);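 further: 0% = growth equal to vehicle treated cultures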; conditions: S. cerevisiae cln2 rad14 strain, active compounds read high
# Outline: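 Each compound was tested on cln2 rad14 yeast. Inhibition of growth was calculated against vehicle-exposed controls.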
# [11] = NCI Yeast Anticancer Drug Screen. Data for the bub3 strain (AID 167); conditions: S. cerevisiae bub3 mutant strain, active compounds read high
# Outline: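 Screening used yeast with an engineered genetic alteration affecting cell cycle control. Compound-exposed cultures were compared with vehicle cultures, and reduced growth was taken as inhibition.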
# [12] = NCI Yeast Anticancer Drug Screen. Data for the wt2 strain (AID 169);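 further: 0% = growth of vehicle-treated yeast cultures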; conditions: S. cerevisiae wt2 strain growth inhibition, active compounds read high
# Outline: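 Inhibition of yeast growth was determined after compound treatment, normalised to controls receiving only vehicle.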
# [13] = NCI Yeast Anticancer Drug Screen. Data for the sgs1 strain (AID 173);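 further: 0% = growth of vehicle-only control cultures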; conditions: S. cerevisiae sgs1 mutant, active compounds read high
# Outline: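 Screen format: yeast with repair or checkpoint alterations, compound exposure, growth read relative to vehicle.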
# [14] = NCI Yeast Anticancer Drug Screen. Data for the mlh1 rad18 strain (AID 175); conditions: S. cerevisiae mlh1 rad18 strain growth inhibition, active compounds read high
# Outline: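 Vehicle-treated cultures served as the reference for growth inhibition in a yeast strain carrying DNA damage repair alterations exposed to each compound.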
# [15] = NCI Yeast Anticancer Drug Screen. Data for the rad18 strain (AID 177); conditions: S. cerevisiae rad18 mutant growth inhibition, active compounds read high
# Outline: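 Test articles were incubated with altered yeast defective in DNA damage repair. Results are given as inhibition of growth versus vehicle.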
# [16] = NCI Yeast Anticancer Drug Screen. Data for the mlh1 strain (AID 171);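 further: 0% = growth of vehicle-treated control cultures of the same strain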; conditions: S. cerevisiae mlh1 strain growth inhibition, active compounds read high
# Outline: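 Vehicle-normalised growth inhibition of a repair- or checkpoint-altered yeast strain following compound treatment.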
# [17] = at 5.0 µM (retest, dose inferred, filed as 0.5)
# [18] = at 50.0 µM (retest, dose inferred, filed as 5.0)
smiles,measurement,setting,value
COc1cc(C2C3=C(COC3=O)Oc3cc4c(cc32)OCO4)cc(OC)c1O (stereo unspecified),growth inhibition,[1]; at 1.2 µM,90% (active)
same,growth inhibition,[1]; at 3.7 µM,86% (active)
same,growth inhibition,[1]; at 11.0 µM,93% (active)
same,growth inhibition,[1]; at 33.0 µM,93% (active)
same,growth inhibition,[1]; at 100.0 µM,94% (active)
same,growth inhibition,[2]; at 1.2 µM,1%
same,growth inhibition,[2]; at 3.7 µM,2%
same,growth inhibition,[2]; at 11.0 µM,3%
same,growth inhibition,[2]; at 33.0 µM,6%
same,growth inhibition,[2]; at 100.0 µM,8%
same,growth inhibition,[3]; at 1.2 µM,-2%
same,growth inhibition,[3]; at 3.7 µM,0%
same,growth inhibition,[3]; at 11.0 µM,1%
same,growth inhibition,[3]; at 33.0 µM,-3%
same,growth inhibition,[3]; at 100.0 µM,0%
same,growth inhibition,[4]; at 1.2 µM,0%
same,growth inhibition,[4]; at 3.7 µM,-2%
same,growth inhibition,[4]; at 11.0 µM,15%
same,growth inhibition,[4]; at 33.0 µM,-2%
same,growth inhibition,[4]; at 100.0 µM,7%
same,growth inhibition,[5]; at 1.2 µM,88% (active)
same,growth inhibition,[5]; at 3.7 µM,88% (active)
same,growth inhibition,[5]; [17],14%
same,growth inhibition,[5]; at 11.0 µM,92% (active)
same,growth inhibition,[5]; at 33.0 µM,92% (active)
same,growth inhibition,[5]; [18],97% (active)
same,growth inhibition,[5]; at 50.0 µM,70% (active)
same,growth inhibition,[5]; at 100.0 µM,93% (active)
same,growth inhibition,[6]; at 1.2 µM,12%
same,growth inhibition,[6]; at 3.7 µM,7%
same,growth inhibition,[6]; [17],-24%
same,growth inhibition,[6]; at 11.0 µM,18%
same,growth inhibition,[6]; at 33.0 µM,25%
same,growth inhibition,[6]; [18],39%
same,growth inhibition,[6]; at 50.0 µM,59.1%
same,growth inhibition,[6]; at 100.0 µM,29%
same,growth inhibition,[7]; at 1.2 µM,5%
same,growth inhibition,[7]; at 3.7 µM,5%
same,growth inhibition,[7]; at 11.0 µM,16%
same,growth inhibition,[7]; at 33.0 µM,12%
same,growth inhibition,[7]; at 100.0 µM,15%
same,growth inhibition,[8]; [17],-3%
same,growth inhibition,[8]; [18],47%
same,growth inhibition,[8]; at 50.0 µM,36.7%
same,growth inhibition,[9]; at 1.2 µM,0%
same,growth inhibition,[9]; at 3.7 µM,-3%
same,growth inhibition,[9]; at 11.0 µM,5%
same,growth inhibition,[9]; at 33.0 µM,17%
same,growth inhibition,[9]; at 100.0 µM,21%
same,growth inhibition,[10]; [17],8%
same,growth inhibition,[10]; [18],51%
same,growth inhibition,[10]; at 50.0 µM,55.1%
same,growth inhibition,[11]; at 1.2 µM,1%
same,growth inhibition,[11]; at 3.7 µM,-1%
same,growth inhibition,[11]; [17],-18%
same,growth inhibition,[11]; at 11.0 µM,14%
same,growth inhibition,[11]; at 33.0 µM,10%
same,growth inhibition,[11]; [18],9%
same,growth inhibition,[11]; at 50.0 µM,23.3%
same,growth inhibition,[11]; at 100.0 µM,13%
same,growth inhibition,[12]; at 1.2 µM,2%
same,growth inhibition,[12]; at 3.7 µM,1%
same,growth inhibition,[12]; at 11.0 µM,5%
same,growth inhibition,[12]; at 33.0 µM,6%
same,growth inhibition,[12]; at 100.0 µM,8%
same,growth inhibition,[13]; at 1.2 µM,13%
same,growth inhibition,[13]; at 3.7 µM,10%
same,growth inhibition,[13]; at 11.0 µM,22%
same,growth inhibition,[13]; at 33.0 µM,26%
same,growth inhibition,[13]; at 100.0 µM,28%
same,growth inhibition,[14]; [17],-10%
same,growth inhibition,[14]; [18],58%
same,growth inhibition,[14]; at 50.0 µM,72.7% (active)
same,growth inhibition,[15]; at 1.2 µM,11%
same,growth inhibition,[15]; at 3.7 µM,11%
same,growth inhibition,[15]; at 11.0 µM,19%
same,growth inhibition,[15]; at 33.0 µM,9%
same,growth inhibition,[15]; at 100.0 µM,24%
CCOC(=O)/C(=C\c1ccc(F)cc1)C(C)=O,growth inhibition,[1]; at 1.2 µM,-43%
same,growth inhibition,[1]; at 3.7 µM,-17%
same,growth inhibition,[1]; at 11.0 µM,57%
same,growth inhibition,[1]; at 33.0 µM,94% (active)
same,growth inhibition,[1]; at 100.0 µM,98% (active)
same,growth inhibition,[2]; at 1.2 µM,-17%
same,growth inhibition,[2]; at 3.7 µM,4%
same,growth inhibition,[2]; at 11.0 µM,48%
same,growth inhibition,[2]; at 33.0 µM,93% (active)
same,growth inhibition,[2]; at 100.0 µM,98% (active)
same,growth inhibition,[3]; at 1.2 µM,8%
same,growth inhibition,[3]; at 3.7 µM,30%
same,growth inhibition,[3]; at 11.0 µM,68%
same,growth inhibition,[3]; at 33.0 µM,93% (active)
same,growth inhibition,[3]; at 100.0 µM,98% (active)
same,growth inhibition,[4]; at 1.2 µM,-19%
same,growth inhibition,[4]; at 3.7 µM,6%
same,growth inhibition,[4]; at 11.0 µM,77% (active)
same,growth inhibition,[4]; at 33.0 µM,96% (active)
same,growth inhibition,[4]; at 100.0 µM,99% (active)
same,growth inhibition,[5]; at 1.2 µM,-7%
same,growth inhibition,[5]; at 3.7 µM,19%
same,growth inhibition,[5]; [17],30%
same,growth inhibition,[5]; at 11.0 µM,72% (active)
same,growth inhibition,[5]; at 33.0 µM,95% (active)
same,growth inhibition,[5]; [18],97% (active)
same,growth inhibition,[5]; at 50.0 µM,91.8% (active)
same,growth inhibition,[5]; at 100.0 µM,97% (active)
same,growth inhibition,[6]; at 1.2 µM,-43%
same,growth inhibition,[6]; at 3.7 µM,-3%
same,growth inhibition,[6]; [17],0%
same,growth inhibition,[6]; at 11.0 µM,74% (active)
same,growth inhibition,[6]; at 33.0 µM,95% (active)
same,growth inhibition,[6]; [18],98% (active)
same,growth inhibition,[6]; at 50.0 µM,93.8% (active)
same,growth inhibition,[6]; at 100.0 µM,97% (active)
same,growth inhibition,[7]; at 1.2 µM,-11%
same,growth inhibition,[7]; at 3.7 µM,-4%
same,growth inhibition,[7]; at 11.0 µM,61%
same,growth inhibition,[7]; at 33.0 µM,95% (active)
same,growth inhibition,[7]; at 100.0 µM,97% (active)
same,growth inhibition,[8]; [17],21%
same,growth inhibition,[8]; [18],97% (active)
same,growth inhibition,[8]; at 50.0 µM,93% (active)
same,growth inhibition,[9]; at 1.2 µM,6%
same,growth inhibition,[9]; at 3.7 µM,4%
same,growth inhibition,[9]; at 11.0 µM,67%
same,growth inhibition,[9]; at 33.0 µM,96% (active)
same,growth inhibition,[9]; at 100.0 µM,98% (active)
same,growth inhibition,[10]; [17],9%
same,growth inhibition,[10]; [18],93% (active)
same,growth inhibition,[10]; at 50.0 µM,89% (active)
same,growth inhibition,[11]; at 1.2 µM,9%
same,growth inhibition,[11]; at 3.7 µM,37%
same,growth inhibition,[11]; [17],48%
same,growth inhibition,[11]; at 11.0 µM,91% (active)
same,growth inhibition,[11]; at 33.0 µM,97% (active)
same,growth inhibition,[11]; [18],97% (active)
same,growth inhibition,[11]; at 50.0 µM,92.1% (active)
same,growth inhibition,[11]; at 100.0 µM,98% (active)
same,growth inhibition,[16]; at 1.2 µM,2%
same,growth inhibition,[16]; at 3.7 µM,42%
same,growth inhibition,[16]; at 11.0 µM,88% (active)
same,growth inhibition,[16]; at 33.0 µM,97% (active)
same,growth inhibition,[16]; at 100.0 µM,97% (active)
same,growth inhibition,[13]; at 1.2 µM,-2%
same,growth inhibition,[13]; at 3.7 µM,22%
same,growth inhibition,[13]; at 11.0 µM,72% (active)
same,growth inhibition,[13]; at 33.0 µM,97% (active)
same,growth inhibition,[13]; at 100.0 µM,98% (active)
same,growth inhibition,[14]; [17],6%
same,growth inhibition,[14]; [18],97% (active)
same,growth inhibition,[14]; at 50.0 µM,91.9% (active)
same,growth inhibition,[15]; at 1.2 µM,-34%
same,growth inhibition,[15]; at 3.7 µM,14%
same,growth inhibition,[15]; at 11.0 µM,77% (active)
same,growth inhibition,[15]; at 33.0 µM,94% (active)
same,growth inhibition,[15]; at 100.0 µM,97% (active)
